{"source": "ChEMBL document CHEMBL3988442", "about": "“University of Dundee, Small-Polar-MMV Screening Library” (2021)", "note": "Among all 48,000 compounds or so, about 13,000 (27%) showed an effect of 50% or more. The list shows a part of the results.", "data": [{"system": "Wolbachia pipientis", "test": "Anti-Wolbachia Cell-Based Screen", "assay_type": "functional", "parameters": "scale not given: in the data most compounds retested in dose-response had high values", "settings": "5 µM", "units": {"Percent Effect": "%"}, "values": [{"smiles": "CC(C(=O)N1CCC(Nc2cccnn2)CC1)n1ccnc1", "note": "(stereo not drawn)", "Percent Effect": 3.754}, {"smiles": "CC(CCS(C)(=O)=O)NC(=O)NCc1ccc2ccccc2c1", "note": "(stereo not drawn)", "Percent Effect": -7.499}, {"smiles": "CS(=O)(=O)N1CC(c2nc[nH]n2)c2cc(C(=O)NC3CCCC3)ccc21", "note": "(stereo not drawn)", "Percent Effect": 0.6803}, {"smiles": "CC(C)Oc1cccc(C(=O)C2CCCN(C(=O)c3ncn[nH]3)C2)c1", "note": "(stereo not drawn)", "Percent Effect": -4.294}, {"smiles": "Cc1nc(C2CCN(C(=O)c3cscn3)CC2)c2sccn12", "Percent Effect": 123.8}, {"smiles": "CCOC(C)c1noc(CN(C)C(=O)c2ccncc2)n1", "note": "(stereo not drawn)", "Percent Effect": -13.27}, {"smiles": "CCN(CC)S(=O)(=O)c1csc(C(=O)N2CCC(C(N)=O)CC2)c1", "Percent Effect": 5.806}, {"smiles": "COCC1CN(C(=O)c2cnc(C)cn2)Cc2ncnn2C1", "note": "(stereo not drawn)", "Percent Effect": -2.14}, {"smiles": "CC1(C)CNC(=O)c2nc(C3CCN(C(=O)C4CC4)CC3)[nH]c2C1", "Percent Effect": -1.461}, {"smiles": "CN(Cc1cc2n(n1)CCNC2)Cc1noc(C2CCC2)n1", "Percent Effect": -1.079}, {"smiles": "CN(C)CCN(Cc1ccsc1)C(=O)C1=NNC(=O)CC1", "Percent Effect": -24.72}, {"smiles": "O=S1(=O)C[C@@H]2[C@H](C1)N(Cc1nc3ccccc3[nH]1)CCN2CC1CC1", "Percent Effect": 0.3251}, {"smiles": "Cc1nc(N2CCC(C(O)c3nccn3C)CC2)c2nc(C)oc2n1", "note": "(stereo not drawn)", "Percent Effect": 6.999}, {"smiles": "Cc1ccc(S(=O)(=O)N2C[C@@H]3C[C@@H](NC(=O)C(C)(C)C)[C@@H]3C2)cc1", "Percent Effect": -7.611}, {"smiles": "CCn1c(CN(C)C)nnc1C1CCN(Cc2cccc(OC)c2)CC1", "Percent Effect": 12.38}, {"smiles": "CC1(C)[C@H](Cc2cc(CO)on2)C[C@@H]1NCc1ccc(CO)o1", "Percent Effect": -1.541}, {"smiles": "c1ccc(CCN2CCOC(Cn3cccn3)C2)nc1", "note": "(stereo not drawn)", "Percent Effect": 5.708}, {"smiles": "O=C1CCCc2occ(C(=O)N3CCCC(O)(CO)C3)c21", "note": "(stereo not drawn)", "Percent Effect": -7.191}, {"smiles": "CN(C)c1ncccc1CNC(=O)NCc1ccc(Cl)s1", "Percent Effect": 103.5}, {"smiles": "Cc1cccc(CC(=O)Nc2cccnc2N2CCC(CO)CC2)c1", "Percent Effect": -12.05}, {"smiles": "Cc1ccc(C(CNC(=O)NCc2cc[nH]n2)N2CCOCC2)o1", "note": "(stereo not drawn)", "Percent Effect": -7.152}, {"smiles": "CCC(=O)NC(CC)c1ccccc1C", "note": "(stereo not drawn)", "Percent Effect": 115.1}, {"smiles": "O=C(c1ccncc1)N1Cc2ccccc2OC2(CCOCC2)C1", "Percent Effect": -8.514}, {"smiles": "CC(C)CC(O)C1CCN(Cc2ccc(N(C)C)nc2)CC1", "note": "(stereo not drawn)", "Percent Effect": 7.143}, {"smiles": "Cc1oc(-c2ccoc2)nc1CN1CCCCC1CCn1cccn1", "note": "(stereo not drawn)", "Percent Effect": 3.711}, {"smiles": "CC(C)C(NC(=O)Cn1nc2c(cc1=O)CCCC2)C(=O)O", "note": "(stereo not drawn)", "Percent Effect": 113}, {"smiles": "CCN(CC(C)O)C(=O)Nc1cnn(CCOC)c1", "note": "(stereo not drawn)", "Percent Effect": -12.18}, {"smiles": "COc1ncccc1NC(=O)N(Cc1ccc(C(N)=O)cc1)C1CC1", "Percent Effect": 99.11}, {"smiles": "O=C(CC1CCN(c2cccnn2)CC1)NC1CCOCC1", "Percent Effect": 83.52}, {"smiles": "COCCn1cc2c(n1)C(CNCc1nccs1)OCC2.O=C(O)C(F)(F)F.O=C(O)C(F)(F)F", "note": "(stereo not drawn)", "Percent Effect": 108.5}, {"smiles": "Cc1nc(-c2c(-c3ccccc3)ncn2[C@H]2C[C@@H](C(=O)O)N(C)C2)co1", "Percent Effect": -9.295}, {"smiles": "Cc1cc2[nH]cc(C(=O)N3CCCCC3c3ccc(F)cc3)c(=O)n2n1", "note": "(stereo not drawn)", "Percent Effect": -0.32}, {"smiles": "CCN(CC)C(=O)CCNc1cncc(-n2nc(C)cc2C)n1", "Percent Effect": -4.875}, {"smiles": "CC(C)c1cc(C(=O)NC2CCN(CC(N)=O)CC2)nn1C(C)(C)C", "Percent Effect": 128}, {"smiles": "Cn1nc(CNC(=O)CC#N)c2c1CN(CC1CC1)CC2.O=C(O)C(F)(F)F", "Percent Effect": -7.895}, {"smiles": "O=C(CNc1cccc(S(=O)(=O)C(F)F)c1)Nc1ccccc1", "Percent Effect": 9.714}, {"smiles": "O=C(c1ccn(-c2ccccc2Cl)n1)N1CCSCC1", "Percent Effect": -7.672}, {"smiles": "Cn1cc(N2CCN(c3ccc(C#N)cc3F)CC2=O)cn1", "Percent Effect": -27.57}, {"smiles": "Cc1nccn1-c1cc(CNS(=O)(=O)N2CCCC(C)C2)ccn1", "note": "(stereo not drawn)", "Percent Effect": 1.62}, {"smiles": "Cc1cc(C)c2c(N3CCC(C(=O)N4CCOCC4)CC3)ncnc2n1", "Percent Effect": 125.4}, {"smiles": "CCC(=O)Nc1cccc(OCC(=O)N[C@@H]2C[C@H]3CC[C@@H]2C3)c1", "Percent Effect": 110}, {"smiles": "Cc1ccc(CNC(=O)Nc2nncs2)cn1", "Percent Effect": 108.3}, {"smiles": "O=C(c1ncoc1-c1ccco1)N1CCCN(c2nccs2)CC1", "Percent Effect": -20.95}, {"smiles": "Cc1cccnc1NCCNC(=O)C1CCN(C(=O)N(C)C)CC1", "Percent Effect": -7.872}, {"smiles": "Cc1ccc(CCNC(=O)N2CCCC(Cc3nccn3C)C2)cn1", "note": "(stereo not drawn)", "Percent Effect": -1.285}, {"smiles": "CN(C)C(=O)CCCS(=O)(=O)Cc1cc(Cl)c2c(c1)OCCO2", "Percent Effect": 4.566}, {"smiles": "O=C(O)[C@@]12CN(c3cnccn3)C[C@@H]1CN(C1CCOCC1)C2", "Percent Effect": -13.72}, {"smiles": "O=C(Nc1cccnc1)C1CCCN(c2cc(-n3cccn3)ncn2)C1", "note": "(stereo not drawn)", "Percent Effect": -6.997}, {"smiles": "O=C(c1ccc[nH]1)N1CC2(CCN(c3ncccn3)C2)C1", "Percent Effect": -13.43}, {"smiles": "O=C(CSc1ccc(F)c(F)c1)NS(=O)(=O)c1ccc2c(c1)OCCO2", "Percent Effect": -0.1688}, {"smiles": "CN(C)CCNC(=O)c1ccc(S(=O)(=O)N[C@@H]2CCNC2)cc1", "Percent Effect": -7.63}, {"smiles": "COc1ccc(F)cc1-c1ccccc1CC1(C(=O)O)CCOCC1", "Percent Effect": 118.1}, {"smiles": "Cc1cc(C2CCCN2Cc2cc(=O)n(C)c(=O)n2C)on1", "note": "(stereo not drawn)", "Percent Effect": -9.858}, {"smiles": "Cc1ccnc(C2(C)CCCN2S(=O)(=O)c2cccnc2)n1", "note": "(stereo not drawn)", "Percent Effect": 132.4}, {"smiles": "CC(=O)N1CCCN(C(=O)NCCc2ccc(Cl)s2)CC1", "Percent Effect": 4.085}, {"smiles": "CC(C)(C)c1nc(CN2CCCC(Cn3cncn3)C2)no1", "note": "(stereo not drawn)", "Percent Effect": 114.7}, {"smiles": "CC1CCc2nc(O)c(C(=O)NCc3ccccc3F)cc2C1", "note": "(stereo not drawn)", "Percent Effect": -2.667}, {"smiles": "CN1CC(=O)N(c2cnn(C)c2)CC12CCN(Cc1nccn1C)C2.O=C(O)C(F)(F)F.O=C(O)C(F)(F)F", "note": "(stereo not drawn)", "Percent Effect": -9.756}, {"smiles": "O=C(CCNCC(F)(F)F)N1CCC(Nc2cccnn2)CC1", "Percent Effect": -5.357}, {"smiles": "Cc1ccc(C)c(OCc2cc(C(=O)N(C)Cc3cnn(C)c3)no2)c1", "Percent Effect": -13.61}, {"smiles": "NC[C@H]1CC[C@H](C(NC(=O)C2CC2)c2ccccn2)CC1", "note": "(stereo partly drawn)", "Percent Effect": 117.5}, {"smiles": "Cc1nc(C)c(CC(=O)NCc2ccc(F)cc2F)s1", "Percent Effect": 12.14}, {"smiles": "CCn1ccc(-c2cc(NCCCOc3ccccc3C)nc(C)n2)n1", "Percent Effect": 161.9}, {"smiles": "Cc1noc(C)c1C(=O)N(C)C(C)c1ccncc1", "note": "(stereo not drawn)", "Percent Effect": -19.42}, {"smiles": "CCC(=O)N1CCC(c2nc(N3CCOCC3)ncc2S(C)(=O)=O)CC1", "Percent Effect": 98.3}, {"smiles": "Cc1ccc(C(=O)N2CCOc3nc(C)ccc32)c(F)c1", "Percent Effect": -2.508}, {"smiles": "COC(=O)C1CCN(c2cc(C)nc(-c3ccncc3)n2)CC1", "Percent Effect": 111}, {"smiles": "Cn1nccc1-c1ccc2nc(C3CCN(CCO)CC3)nn2c1.O=C(O)C(F)(F)F", "Percent Effect": -15.06}, {"smiles": "Cc1cc2nc(C3CCCCC3)c(-c3ccnc(NCCO)n3)cn2n1", "Percent Effect": 91.18}, {"smiles": "CCc1nc(C(=O)N2CCN(C(=O)CCc3ccccc3)CC2)c[nH]1", "Percent Effect": -3.201}, {"smiles": "CC(=O)N1CCC(c2cccc(NC3CCOCC3)n2)CC1", "Percent Effect": 84.73}, {"smiles": "O=C(O)C(F)(F)F.c1ccc(CN2Cc3[nH]nc(COCC4CC4)c3C2)nc1", "Percent Effect": -4.447}, {"smiles": "CN(C)Cc1nc(C(C)(C)NC(=O)C2CC(=O)N(CC3CC3)C2)no1", "note": "(stereo not drawn)", "Percent Effect": -8.829}, {"smiles": "O=C(Cn1ccc2ccc(Cl)cc21)/N=c1\\[nH]nc(C2CCCO2)s1", "note": "(stereo not drawn)", "Percent Effect": 134.6}, {"smiles": "Nc1nc(CNc2ncnc3c2CCN(Cc2ccoc2)CC3)cs1", "Percent Effect": -10.72}, {"smiles": "Cc1nc(COCC2CNCc3nccn3C2)cs1", "note": "(stereo not drawn)", "Percent Effect": 1.667}, {"smiles": "Cc1cnn(CC2CCCCN2C(=O)Cc2c(C)noc2Cl)c1", "note": "(stereo not drawn)", "Percent Effect": 116.9}, {"smiles": "Cc1ccc(SCCCNC(=O)c2cn([C@H]3CC[C@@H](N)CC3)nn2)cc1", "Percent Effect": -20.01}, {"smiles": "CCc1cc(CNC(=O)N(C2CC2)C(C)c2ccco2)on1", "note": "(stereo not drawn)", "Percent Effect": -6.882}, {"smiles": "CCCOc1cccc(NS(=O)(=O)c2cc(C(=O)O)cs2)c1", "Percent Effect": 12.59}, {"smiles": "Cc1ccc(-c2nc(CSCCC(=O)NC(N)=O)co2)cc1", "Percent Effect": 98.78}, {"smiles": "COCCCN1CCC(c2nc3c([nH]2)CC(C)(C)CNC3=O)C1", "note": "(stereo not drawn)", "Percent Effect": -5.99}, {"smiles": "CC(C)c1ccc(OCCC(=O)N(C)CC(=O)N(C)C)cc1", "Percent Effect": -12.7}, {"smiles": "Cc1nn(C(C)(C)C)c(C)c1C(=O)NCC1(C(N)=O)CCOCC1", "Percent Effect": -1.881}, {"smiles": "Cc1ccc(C(=O)NCC2CCN(Cc3ccccc3C#N)C2)cn1", "note": "(stereo not drawn)", "Percent Effect": -20.5}, {"smiles": "COc1cnc(N2CC(N3CCOCC3)C2)nc1-c1ccnn1C", "Percent Effect": -5.867}, {"smiles": "O=C(c1cccc(Cn2ccnc2)c1)N1CCCC(n2ccnc2)C1", "note": "(stereo not drawn)", "Percent Effect": 0.5166}, {"smiles": "CNC(=O)NC1CC2(CCNCC2)c2ccc(C)cc21", "note": "(stereo not drawn)", "Percent Effect": 2.029}, {"smiles": "CCCn1cc(CN2CCCC2c2nccc(CN(C)C)n2)cn1", "note": "(stereo not drawn)", "Percent Effect": 91.04}, {"smiles": "CC(C)c1cc(C(=O)O)nc2[nH]c(=O)[nH]c(=O)c12", "Percent Effect": 113.5}, {"smiles": "O=C(CNCCn1cccn1)NCC1(c2ccccc2)CCC1", "Percent Effect": 123.8}, {"smiles": "COCCNC(=O)c1nc2c(s1)CCCN2Cc1ccccc1", "Percent Effect": 6.623}, {"smiles": "O=C(Cc1ccccn1)N1CCn2cc(Cn3cncn3)nc2C1", "Percent Effect": 22.42}, {"smiles": "CSc1ncccc1C(=O)NCCC(O)c1cc(C)oc1C", "note": "(stereo not drawn)", "Percent Effect": -1.719}, {"smiles": "Cc1cc(NS(=O)(=O)c2c[nH]c3ncccc23)no1", "Percent Effect": -5.183}, {"smiles": "O=C(CCc1ccccc1)N1CCCCC1Cn1cccn1", "note": "(stereo not drawn)", "Percent Effect": 99.73}, {"smiles": "Cc1noc(C)c1CN1C[C@@H]2CC[C@H](C1)N(Cc1cc(F)cc(F)c1)C2", "Percent Effect": 3.369}, {"smiles": "O=C(C(O)c1ccccc1Cl)N1CCCN(Cc2cccnc2)CC1", "note": "(stereo not drawn)", "Percent Effect": -0.1768}, {"smiles": "O=C(O)C(F)(F)F.O=C(O)C(F)(F)F.c1ccc(OCc2n[nH]c3c2CN(CC2CC2)C3)nc1", "Percent Effect": 5.634}, {"smiles": "NC(=O)CC1CCCN(c2cncc(OCc3ccccc3)n2)C1", "note": "(stereo not drawn)", "Percent Effect": 95.75}, {"smiles": "Cc1csc(N2CCN(C(=O)CCn3cncn3)CC2)n1", "Percent Effect": 2.857}, {"smiles": "CN(Cc1ccccc1)CC1(O)CCCN(CCC2CCCCC2)C1=O", "note": "(stereo not drawn)", "Percent Effect": -12.81}, {"smiles": "CCN(Cc1cnn(C)c1)S(=O)(=O)c1ccc(NC(=O)C(C)(C)C)cc1", "Percent Effect": -17.75}]}]}
